The nature of test [1]: NCI Yeast Anticancer Drug Screen. Data for the rad50 strain (AID 155).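 Also: 0% = growth of vehicle-only cultures of the same strain.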 Particulars: S. cerevisiae rad50 strain growth inhibition; at 50.0 µM; active compounds read high. Summed up: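 Genetically altered yeast (DNA repair pathway); compound treatment; growth inhibition vs vehicle ctrl.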
A short description of test [2]: NCI Yeast Anticancer Drug Screen. Data for the mec2-1 strain (AID 157). Particulars: S. cerevisiae mec2-1 strain, at 50.0 µM, active compounds read high. Summed up: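 Test agents were screened against the mec2-1 yeast strain, with defined DNA repair or cell cycle alteration. Growth was scored as inhibition against vehicle-only controls.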
A short description of test [3]: NCI Yeast Anticancer Drug Screen. Data for the sgs1 mgt1 strain (AID 161).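 Also: 0% = growth of cultures given vehicle only.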 Particulars: S. cerevisiae sgs1 mgt1 strain, at 50.0 µM, active compounds read high. In short, it runs like this: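 Test agents were incubated with a DNA-repair-mutant yeast strain. Growth was then read and compared against vehicle-treated controls.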
Test [4] in a line: NCI Yeast Anticancer Drug Screen. Data for the cln2 rad14 strain (AID 165).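 Also: 0% = growth equal to vehicle treated cultures.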 Particulars: S. cerevisiae cln2 rad14 strain, at 50.0 µM, active compounds read high. Summed up: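 Growth of compound-exposed yeast (cln2 rad14 genotype) measured and expressed as inhibition relative to vehicle.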
The nature of test [5]: NCI Yeast Anticancer Drug Screen. Data for the bub3 strain (AID 167). Particulars: S. cerevisiae bub3 mutant strain, at 50.0 µM, active compounds read high. In short, it runs like this:
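Yeast carrying a defined mutation is treated with each compound, and growth is compared with that of vehicle-exposed cells to give inhibition.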

A short description of test [6]: NCI Yeast Anticancer Drug Screen. Data for the mlh1 rad18 strain (AID 175). Particulars: S. cerevisiae mlh1 rad18 strain growth inhibition; at 50.0 µM; active compounds read high. Summed up: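 In this whole-cell yeast screen, a strain with altered DNA damage repair is challenged with compound, and its growth is measured against matched vehicle-treated controls.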

Compounds without any hit were thinned out: in the full panel of roughly 79,000, 15% have a hit. A number with no mark means an inactive call. Active and inactive are the calls of the source. Rule as the data show it: active = growth inhibition above about 70%; inactive = the rest.

As to `CCOC(=O)C1=NNC(=O)C1`, the growth inhibition is 4.4% in test [1]; -2.95% in test [2]; 2.35% in test [3]; 9.85% in test [4]; -0.3% in test [5]; 4.75% in test [6].

`OC(CN1CCCCC1)c1ccncc1` (stereo unspecified): the growth inhibition was 0.5% in test [1]; -24.8% in test [2]; -8.4% in test [3]; -0.9% in test [4]; 1% in test [5]; 1.4% in test [6].

Turning to `COc1ccc(N2C(=O)[C@@H]3[C@H](C2=O)c2[nH]c4ccccc4c2C2CCC(C(C)(C)C)C[C@@H]23)cc1` (stereo partly specified), the growth inhibition in test [1] is 29.6%; in test [2], 4.1%; in test [3] it was 12.3%; in test [4] it was 31.4%; in test [5], 6.2%; in test [6], 7.85%.

In the case of `CCCCCCCCCOc1ccc2ccccc2c1`, the growth inhibition in test [1] was -16.9%; in test [2], 16.1%; in test [3], 22.4%; in test [4], -17.9%; in test [5], -15.2%; in test [6], -4.5%.

With `O=C(OCCCCNC1CCCCC1)c1ccc([N+](=O)[O-])cc1`, the growth inhibition is 9.65% in test [1]; 3% in test [2]; -7.05% in test [3]; -7.3% in test [4]; -13.6% in test [5]; 5.25% in test [6].

Take `N#C/C(=C\c1cccnc1)c1ccc(Br)cc1`: the growth inhibition was 59.4% in test [1]; 36.4% in test [2]; 41.8% in test [3]; 14.3% in test [4]; 43.5% in test [5]; 70% (active) in test [6].

As for `CCC(=O)OCCN(C)C`, the growth inhibition in test [1] is -28%; in test [2], -50.4%; in test [3] it was 0.65%; in test [4] it was 10.8%; in test [5], -19.3%; in test [6] it was -8.35%.

Turning to `CC(=O)NCC1OC2COC(c3ccccc3)OC2C2N=C(c3ccccc3)OC12` (stereo unspecified), the growth inhibition in test [1] is -9.45%; in test [2], 1.3%; in test [3] it was 8.5%; in test [4], 7.8%; in test [5] it was 14.8%; in test [6] it was 81.8% (active).

Turning to `CCOS(=O)(=O)c1ccc(F)c([N+](=O)[O-])c1`, the growth inhibition was 7.3% in test [1]; 5.6% in test [2]; -1.9% in test [3]; -47% in test [4]; 2.65% in test [5]; -2.1% in test [6].

`CN(C)c1cc2c(cc1N(C)C)-c1ccccc1C2`: the growth inhibition is 9.85% in test [1]; 6.5% in test [2]; 13.9% in test [3]; -0.2% in test [4]; 10.1% in test [5]; 28.9% in test [6].

Consider `CN(C)c1nc(N)nc(CS)n1`, for which the growth inhibition is 10.8% in test [1]; 10.4% in test [2]; -9.05% in test [3]; 10.3% in test [4]; -4.15% in test [5]; -39.5% in test [6].

For the molecule `c1ccc(C2(c3ccccc3)CCc3ccccc3O2)cc1`, the growth inhibition in test [1] is 27.5%; in test [2], 15.6%; in test [3], 4.7%; in test [4], -40.5%; in test [5], -9.6%; in test [6] it was 31.9%.

As to `CN1CCc2[nH]nc(-c3n[nH]c4c3CN(C)CC4)c2C1`, the growth inhibition in test [1] is 15.8%; in test [2], 0.85%; in test [3], 10.5%; in test [4], -0.05%; in test [5], -8.6%; in test [6], 13.6%.

Regarding `CC1(C)OC(=O)C(=Cc2ccc(O)cc2)C(=O)O1`, the growth inhibition in test [1] is -20.9%; in test [2], -9.45%; in test [3], -34.5%; in test [4], -4.6%; in test [5] it was -21.5%; in test [6], -34.3%.

As for `N#CC1CNC(=S)N=C1c1ccccc1` (stereo unspecified), the growth inhibition in test [1] is 11.5%; in test [2], 17.8%; in test [3], 17.9%; in test [4] it was -74.6%; in test [5], 0.9%; in test [6] it was 12.1%.

On to `CC(C)C(C)(O)C#CC(C)(O)C(C)C` (stereo unspecified), for which the growth inhibition in test [1] is 1.4%; in test [2], 8.85%; in test [3] it was 3.25%; in test [4], -15.5%; in test [5] it was 23.9%; in test [6] it was 12.1%.

`CS(=O)(=O)C(c1nc2n(c1O)/C(=N/C(=O)Nc1ccc(Cl)cc1)N=N2)c1nc2n(c1O)/C(=N/C(=O)Nc1ccc(Cl)cc1)N=N2`: the growth inhibition is -14.9% in test [1]; 4.5% in test [2]; -8.5% in test [3]; -16.3% in test [4]; 1.3% in test [5]; -1.15% in test [6].

`Brc1ccccc1/C=N\N=C\c1ccccc1Br`: the growth inhibition was 12.9% in test [1]; 2.5% in test [2]; 12.2% in test [3]; -5.25% in test [4]; -6.4% in test [5]; 5.35% in test [6].

As for `COc1cc2nncc(Sc3cnnc4ccccc34)c2cc1OC`, the growth inhibition in test [1] was 19.1%; in test [2] it was 29.6%; in test [3], 18.6%; in test [4] it was 13.3%; in test [5], 36%; in test [6] it was 35.6%.

As for `CCOC(=O)C1Cc2c([nH]c(=O)[nH]c2=O)OC1c1ccc(OC)cc1` (stereo unspecified), the growth inhibition is 26.4% in test [1]; 7.1% in test [2]; 6.3% in test [3]; 19.4% in test [4]; 27.1% in test [5]; 8.5% in test [6].

Turning to `CC1=CC(C)(C)NC(=S)N1c1ccccc1O`, the growth inhibition is -0.95% in test [1]; 25.6% in test [2]; 15.3% in test [3]; -16.4% in test [4]; 41.8% in test [5]; 41% in test [6].

Take `CN(C)CCCNC(=O)CCNC(=O)c1cc(NC(=O)c2cc(NC(=O)c3cc(NC(=O)c4nccn4C)cn3C)cn2C)cn1C`: the growth inhibition was 24.4% in test [1]; -23.4% in test [2]; -17.2% in test [3]; 12.4% in test [4]; -5.15% in test [5]; 7.15% in test [6].

Regarding `COc1cc(C=O)cc(NC(C)=O)c1OC(C)=O`, the growth inhibition in test [1] was 6.55%; in test [2], 0.3%; in test [3], 4.85%; in test [4], -4.85%; in test [5], 24.9%; in test [6], 9.95%.

Consider `CC1=C(C(=O)Nc2cccc3c2C(=O)NC3=O)CC(C(=O)Nc2cccc3c2C(=O)NC3=O)=C(C)N1`, for which the growth inhibition in test [1] is -51%; in test [2], -18.6%; in test [3], -6.15%; in test [4] it was -25.8%; in test [5] it was -10.9%; in test [6], -25.8%.

As for `Cc1ccc2cccc3c2c1CC1(C3=O)S(=O)(=O)OCCOS1(=O)=O`, the growth inhibition in test [1] is 9.2%; in test [2], 4.45%; in test [3], 20.1%; in test [4] it was 14.7%; in test [5] it was 39%; in test [6] it was -2.3%.

Take `CC(=O)Nc1ccc2c(c1)Cc1cc(Cl)c(Cl)cc1-2`: the growth inhibition is 57.5% in test [1]; -4.05% in test [2]; 31.7% in test [3]; -17.1% in test [4]; -3.7% in test [5]; 37.6% in test [6].

For the molecule `O=c1c(Cl)c(N2CCCCC2)cnn1-c1ccccc1`, the growth inhibition is 20.8% in test [1]; 14.2% in test [2]; 16.6% in test [3]; 7.6% in test [4]; 14.1% in test [5]; 19.4% in test [6].

For the molecule `CSC(=N\N=C\c1c(F)cccc1Cl)/N=C/N(C)C`, the growth inhibition in test [1] was 8.7%; in test [2], -4.1%; in test [3], 12.7%; in test [4], 14.8%; in test [5] it was -2.85%; in test [6] it was 4%.

In the case of `CCN(CC)CCCNc1cc(O)cc2cccnc12`, the growth inhibition is -1.5% in test [1]; 5% in test [2]; 26.6% in test [3]; 2.6% in test [4]; 2.3% in test [5]; -0.35% in test [6].

For the molecule `N#Cc1ccc[n+]([O-])c1`, the growth inhibition in test [1] was -8.8%; in test [2], -6.1%; in test [3] it was 0.05%; in test [4] it was -0.7%; in test [5], 7.65%; in test [6], -4.6%.

As for `C/C=C/c1nc2c(c(=O)n(C)c(=O)n2C)n1C`, the growth inhibition was -8.05% in test [1]; -8.2% in test [2]; -6% in test [3]; -28.8% in test [4]; 0.95% in test [5]; 7% in test [6].

For the molecule `Cc1ccc(CN(CCO)Cc2ccccc2)cc1`, the growth inhibition in test [1] was 1.75%; in test [2], 39%; in test [3], 28.1%; in test [4] it was 0.65%; in test [5] it was 43.1%; in test [6], 47.1%.

Consider `O=C(O)c1ccc(N=C=S)cc1O`, for which the growth inhibition was -1.95% in test [1]; -8.75% in test [2]; -2.1% in test [3]; -12.8% in test [4]; 3.8% in test [5]; -1.8% in test [6].

As for `CCCCC1c2c([nH]c3ccccc23)C2C(=O)N(c3ccc(OC)cc3)C(=O)C2C1CCC` (stereo unspecified), the growth inhibition was 9.75% in test [1]; -19.5% in test [2]; -14.6% in test [3]; -27.5% in test [4]; 1.6% in test [5]; -5.6% in test [6].

With `NC(=O)/C(=C\c1ccc(OCc2ccccc2)c(OCc2ccccc2)c1)NC(=O)c1ccccc1`, the growth inhibition in test [1] is 41.2%; in test [2] it was 22.4%; in test [3] it was 44%; in test [4], 32.6%; in test [5], -3.65%; in test [6] it was 17.7%.

As to `O=C(c1ccc(Cl)cc1Cl)N1CCCCC1`, the growth inhibition in test [1] is 1.45%; in test [2] it was -6.15%; in test [3], 1.75%; in test [4], -1.25%; in test [5], 4.9%; in test [6] it was 0.15%.

Values taken from PubChem BioAssay (NCI).
